Screening results: PubChem BioAssay, National Center for Advancing Translational Sciences (NCATS)
A selection: hits, their analogues and other compounds. The true share with any hit is near 1%.
FEN1 inh-1: inhibitors of human flap endonuclease 1 | P39748 | 390,000 compounds, 0.35% hits | Potency, µM (highest dose often 114 µM), without a hit: at the top dose activity change, negative = inhibition, hits mostly inhibitors | Recombinant FEN1 flap cleavage, fluorescence, 15 min | AID 588795; also: % is scaled to controls: 0 for no effect and ±100 for the full control effect; nearly all actives have a fitted effect of over 65% in size
Target sequence (P39748 whole entry, looked up): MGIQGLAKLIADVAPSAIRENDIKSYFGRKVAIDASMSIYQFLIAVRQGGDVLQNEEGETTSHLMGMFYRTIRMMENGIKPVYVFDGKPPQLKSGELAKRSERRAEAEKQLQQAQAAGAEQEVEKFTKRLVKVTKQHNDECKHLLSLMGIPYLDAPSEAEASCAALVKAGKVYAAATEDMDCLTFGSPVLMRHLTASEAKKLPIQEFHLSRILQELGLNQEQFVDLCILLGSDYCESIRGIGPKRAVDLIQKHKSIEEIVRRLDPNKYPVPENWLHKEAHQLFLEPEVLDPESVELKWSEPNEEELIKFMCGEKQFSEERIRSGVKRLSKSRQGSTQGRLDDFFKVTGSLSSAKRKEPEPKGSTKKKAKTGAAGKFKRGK
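FEN1 at 10 nM preincubated with compounds 15 min at room temperature, then flap DNA substrate added at 50 nM final. Signal read at 0 and 15 min; concentration-response fitted with four-parameter Hill equation.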
APE1 inh: blocks human APE1 abasic DNA cleavage; P27695; recombinant APE1, TAMRA/BHQ-2 abasic DNA cleavage fluorescence; Potency, µM (top dose mostly 65.8 µM), for inactives: at the top dose activity change, negative = inhibition, actives largely listed as inhibitors; 350,000 compounds, 0.35% hits;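 also: plate controls were vehicle for no effect and reference inhibitor for full effect; nearly all actives have a fitted effect of over 55% in size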
Target sequence (P27695 whole entry, looked up): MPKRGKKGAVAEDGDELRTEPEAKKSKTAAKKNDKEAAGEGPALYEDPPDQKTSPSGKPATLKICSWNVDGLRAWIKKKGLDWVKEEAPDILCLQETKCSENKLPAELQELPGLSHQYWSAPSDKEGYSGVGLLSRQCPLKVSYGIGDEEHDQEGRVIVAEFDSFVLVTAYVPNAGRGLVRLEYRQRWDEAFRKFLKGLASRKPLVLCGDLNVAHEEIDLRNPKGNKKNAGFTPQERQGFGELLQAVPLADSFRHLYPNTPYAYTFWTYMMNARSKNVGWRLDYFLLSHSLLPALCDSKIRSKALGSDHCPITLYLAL
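Activity was derived from the fluorescence gain between first and third kinetic reads (60 s intervals, ex 525/em 598 nm) after 50 nM THF-abasic TAMRA/BHQ-2 duplex was added to 0.75 nM APE1 preincubated 15 min with compound.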
RECQ1 helicase: RECQ1 (human) helicase inhibition | RECQ1 DNA unwinding, red fluorescence kinetic read | 240,000 compounds, 0.54% hits | AID 2549 | P46063 | Potency, µM (highest dose often 57.3 µM), for inactives: at the highest dose activity, negative = inhibition, usual class: inhibitors;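 also: plate controls were vehicle for no effect and no enzyme for full effect; nearly all actives have a fitted effect of over 30% in size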
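50 nM RECQ1T1 preincubated 15 min with compound in Tris pH 8.0 buffer with MgCl2, DTT, Tween-20 and 2.5 ug/ml poly(dI-dC); started with 200 nM TAMRA/BHQ-2 forked duplex and 2 mM ATP. Unwinding read as fluorescence (525/598 nm), two reads 2 h apart.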
WRN helicase inh: blocks human WRN helicase; WRN helicase unwinding, fluorescent forked duplex, kinetic; Potency, µM (series often up to 114 µM), without a hit: top-dose activity change, negative = inhibition, most hits filed as inhibitors; 360,000 compounds, 0.46% hits; also: % is scaled to controls: 0 for no effect and ±100 for the full control effect; nearly all actives have a fitted effect of over 55% in size
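WRN at 20 nM final preincubated with compound 15 min at room temperature; reaction started with 100 nM fluorophore/quencher forked duplex oligonucleotide and 2 mM ATP final. Unwinding followed kinetically by red fluorescence (ex 525, em 598 nm).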
L3MBTL1 block: L3MBTL1 (human) inhibition | Q9Y468 | AlphaScreen L3MBTL1–H3K9me1 peptide binding | Potency, µM (top dose mostly 57.1 µM), without a hit: top-dose activity, negative = inhibition, actives largely listed as inhibitors | 230,000 compounds, 0.66% hits; also: % is scaled to controls: 0 for no effect and ±100 for the full control effect; nearly all actives have a fitted effect of over 60% in size
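Read-out is AlphaScreen signal from streptavidin donor and nickel chelate acceptor beads (10 ug/mL final each) bridging L3MBTL1 (50 nM) and biotinylated K9-monomethylated H3(1-15) peptide (75 nM), after 30 min compound exposure at room temperature.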
BLM inh: blocks DNA unwinding by human BLM helicase; P54132; recombinant BLM DNA unwinding, fluorescence dequenching; Potency, µM (top dose mostly 56.1 µM), for the others: at the top dose activity change, negative = inhibition, usual class: inhibitors; 350,000 compounds, 0.2% hits; AID 2528;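 also: plate controls were vehicle for no effect and no enzyme for full effect; nearly all actives have a fitted effect of over 35% in size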
FEN1 inh-2: FEN1 inhibition, cherry-pick retest. FEN1 flap cleavage, TAMRA/BHQ2 fluorogenic DNA substrate. AID 720498. Potency, µM, hits mostly inhibitors. 880 compounds, 79% hits. shares compounds with FEN1 inh-1; also: nearly all actives have a fitted effect of over 60% in size
Active calls of the source: *; i = inactive; u = inconclusive; x = not tested or not shown; [ ] = dose if it differs, or a comment. Calls follow the shape of the dose curve; as a rule, active = well fitted curve in the direction sought with a large enough effect; inconclusive = small, poorly fitted or top-dose-only effect, or another doubt; inactive = no such curve, though single readings can be large; an effect the other way counts as inactive or inconclusive. Potency is read from the fitted curve at half-maximal effect.

SMILES	FEN1 inh-1	APE1 inh	RECQ1 helicase	WRN helicase inh	L3MBTL1 block	BLM inh	FEN1 inh-2
CC(=O)Nc1sc2c(c1-c1ccc3nc[nH]c3c1)CCNC2	x	x	x	x	x	x	37.9*
CC[C@@H]1Cn2c(c3nc(-c4cc(Cl)cc(Cl)c4Cl)nc-3n(C)c2=O)N1	x	-2.6%	-4.2%	x	x	0.7%	x
CC1=NN(CCC#N)C(=O)/C1=C/c1ccc(N(C)C)cc1	-7.3%	0.5%	i	-7.4%	-28.5%	-0.1%	x
NC(=O)N=Nc1c2[nH]c3ccccc3nc-2c2ccccc12	10µM*	u	-10.5%	-10.8%[11.6 µM]	-4.2%	4.4%	3.38*
O=C(Nc1ccc(F)cc1)c1oc2ccccc2c1NC(=O)C1CCCCC1	2.3%	x	x	x	x	-8.8%	x
OCC1=C[C@@H](O)[C@@H]2C=CO[C@@H](OC3O[C@H](CO)[C@@H](O)[C@H](O)[C@H]3O)[C@H]12 (stereo not given in full)	x	0.2%	-14.5%	x	x	-8.2%	x
O=C1C2C(C(=O)N1Cc1ccco1)C1C=CC2C12CC2 (stereo not given)	10.8%	-3.3%	11.0%	-4.9%	-9.0%	-9.1%	x
CSc1ccc(S(=O)(=O)NCC(=O)OCC(=O)N2CCCC2=O)cc1[N+](=O)[O-]	-2.7%	-11.9%	x	-9.2%	-3.4%	x	x
O=C(O)C1(C(=O)O)CCC2(CCCCC2)CC1	x	x	x	11.2%	x	x	x
COC(=O)c1cc2c(-c3ccccc3)c(C)c3ccccn3c-2c1C(=O)OC	u	-6.0%	-26.6%	u	x	-15.3%	84.9*
CC(C)CC(CSc1ccc(Br)cc1)N1CCN(C)CCC1=O (stereo not given)	-3.9%	1.4%	-7.2%	x	x	-1.7%	x
COc1cc(/C=C2/SC(=S)N(CC3CCCO3)C2=O)ccc1O (stereo not given)	44.7µM*	u	31.6µM*	79.4µM*	-26.7%	-18.7%	42.6*
COc1ccc(/C=C/C(=O)NC(=S)Nc2cc([N+](=O)[O-])ccc2O)cc1OC	22.4µM*	-8.9%	-10.9%	-11.8%[11.6 µM]	-19.4%	-18.8%	60.1*
CC1(C(=O)NS(=O)(=O)c2ccccc2C(F)(F)F)CCN1C(=O)CCc1cccs1 (stereo not given)	x	x	x	7.6%	x	x	x
CC(C)C[C@@H](COCc1ccc([N+](=O)[O-])cc1)N1CCN(C(=O)c2ccc(C(F)(F)F)cc2)CCC1=O	x	x	x	-4.5%	x	x	x
CC1(COc2ccc(C[C@H]3SC(=O)NC3=O)cc2)CCCCC1	x	8.5%	6.0%	x	x	-19.0%	x
CC1=CC(=O)C=C/C1=C(/c1ccc(O)cc1C)c1ccccc1S(=O)(=O)O	14.3%	2.3%	x	-13.3%	-5.8%	x	x
COc1ccc2c(c1)cc(C(=O)N/N=C/c1c(O)c(C(=O)O)cc3ccccc13)n2C	u	-36.5%	x	-13.9%[11.6 µM]	x	u	84.9*
COc1ccc(-c2nc3ccc(C)cn3c2Cc2ccccc2)cc1OC	x	x	x	-10.5%	x	x	x
COc1ccc(-c2nn(-c3ccccc3)cc2C(=O)Nc2nccs2)cc1	-9.2%	-7.9%	i	-9.2%	x	-7.7%	x
COc1ccc(NS(=O)(=O)c2cc([N+](=O)[O-])ccc2NN=Cc2ccccc2OCC(=O)O)cc1	8.4%	-1.7%	x	-3.5%	-4.1%	x	x
O=C(COC(=O)c1ccc([N+](=O)[O-])o1)NCc1ccc2c(c1)OCO2	17.8µM*	-11.7%	x	15.0%	-57.4%	x	7.57*
CC(NC1=CC(=O)c2cccnc2C1=O)C(O)c1ccccc1 (stereo not given)	u	x	x	u	x	x	u
CN(C)CCN(C)Cc1c2ccccc2c(CN(C)CCN(C)C)c2ccccc12	50.1µM*	23.3%	x	u	x	34.4%	u
CCOc1cc(N2CCOCC2)c(OCC)cc1NC(=O)C(C)C	1.5%	3.7%	i	-3.7%	x	-2.1%	x
SMILES	FEN1 inh-1	APE1 inh	RECQ1 helicase	WRN helicase inh	L3MBTL1 block	BLM inh	FEN1 inh-2
O=C(Nc1ccc2oc(-c3ccccc3)nc2c1)c1cc(-n2cnnc2)ccc1Cl	u	-1.7%	-27.1%	-22.1%[57.1 µM]	0.9%	u	47.8*
COc1ccc2c(=O)n3nc(Nc4cccc(N5CCN(C)CC5)c4)sc3nc2c1	x	x	x	x	x	x	u
O=[N+]([O-])c1ccc(N/N=C/C=C/c2ccco2)cc1	-0.7%	x	x	1.7%	x	x	x
CN1/C(=C\C=C2/SC(=S)NC2=O)C(C)(C)c2ccccc21	u	25.1µM*	31.6µM*	28.2µM*	-28.7%	u	67.5*
Cc1nc(Nc2ccncc2)c2oc3ccccc3c2n1	44.7µM*	-3.2%	-2.8%	19.7%[57.1 µM]	x	55.7%	42.6*
CCOc1ccc2c(ccc(/C=C/c3cc(C)c4cccnc4c3O)[n+]2C)c1	8.91µM*	x	x	10µM*	x	x	12*
Cc1ccc(/C=C/c2nc3sc(C(=O)O)c(C)c3c(=O)[nH]2)cc1[N+](=O)[O-]	1.6%	8.44µM*	x	u	x	-9.4%	75.7*
O=C(OCC(=O)N1CCc2ccccc21)c1ccc([N+](=O)[O-])o1	u	-28.7%	x	14.0%	-3.2%	x	8.49*
Cc1ccc(OCCN2CCC2(C)C(=O)NCc2ccc(C(F)(F)F)cc2)cc1 (stereo not given)	x	x	x	-5.5%	x	x	x
O=C(COC(=O)c1ccc([N+](=O)[O-])s1)Nc1ncc(C(F)(F)F)cc1Cl	u	u	9.1%	-8.0%[57.1 µM]	u	-3.5%	8.49*
Cc1cccc(C(=O)OC2CCN(C)CC2)c1	-1.1%	-0.1%	-3.3%	-1.8%	-20.2%	-4.1%	x
CC(=O)OCON[N+]([O-])=NC1CCCCC1	-18.9%	2.5%	10.7%	x	x	3.8%	x
COc1ccc(Cn2c(C)nc3c(c2=O)c2nc4ccccc4nc2n3Cc2ccco2)cc1	39.8µM*	x	x	8.44µM*	x	x	u
Cn1c(O)c(/C=N/NC(=O)c2cc3ccccc3cc2O)c2ccccc21	3.7%	-2.6%	x	-24.2%	x	-11.3%	x
COc1ccc(Cn2c(-c3ccco3)nc3c(c(=O)c4ccccc4n3C)c2=O)cc1	22.4µM*	-5.8%	-1.2%	-0.9%[11.6 µM]	x	-1.4%	30.1*
O=C1C(=O)N(O)C2CCCCC2N1O (stereo not given)	17.8µM*	0.4%	-5.4%	11.6%	5.5%	-2.0%	23.9*
CC(OC(=O)/C(C#N)=C/c1ccc(N(C)C)cc1)C(=O)N(C)c1ccccc1 (stereo not given)	50.1µM*	23.8µM*	x	56.2µM*	19.6%	x	37.9*
CC[n+]1c(/C=C/c2ccc(OC)c(OC)c2)ccc2ccccc21	-18.1%	2.2%	x	-2.0%	8.5%	-7.5%	x
Cc1ccc(S(=O)(=O)N2CCN(C(=O)c3cc4c(s3)CCCC4)CC2)cc1	17.4%	1.7%	x	-2.7%	0.2%	x	x
c1ccc2c(c1)c1c(c3ccccc32)CN2CCCC2C1 (stereo not given)	17.8µM*	x	x	0.4%[11.6 µM]	x	x	37.9*
